# The source made the active and inactive calls.
# What was measured:
# [1] = compound effects on lung adenocarcinoma cell viability – A549, calcein-AM fluorescence, 48 h, basal, profiling panel (AID 1162); conditions: higher = more signal
# [2] = compound effects on differentiated 3T3-L1 adipocyte viability – cell-based, 3T3-L1 adipocytes, calcein-AM fluorescence, 48 h, basal, profiling panel (AID 1163); conditions: 3T3-L1 adipocytes viability, higher = more signal
# [3] = compound effects on hepatocellular carcinoma cell viability – HepG2, calcein-AM fluorescence, 48 h, basal, profiling panel (AID 1164); conditions: higher = more signal
# [4] = compound effects on multiple myeloma cell viability – MM1S, calcein-AM fluorescence, 48 h, basal, profiling panel (AID 1165); conditions: higher = more signal
# [5] = calcein-AM signal in unstimulated myeloma cells – cell-based, calcein-AM fluorescence, 48 h, PK04 Diversity Set, profiling panel (AID 1166); conditions: RPMI8226 myeloma viability, higher = more signal;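 further: cells grown under basal conditions without added stimulus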
# [6] = JC-1 mitochondrial signal, unstimulated HepG2 cells – cell-based, JC-1 fluorescence, 24 h, 100 nL compound, profiling panel (AID 1167); conditions: HepG2 mitochondrial potential, higher = more signal
# [7] = JC-1 mitochondrial signal, unstimulated adipocytes – cell-based, JC-1 fluorescence, 3T3-L1 adipocytes, 24 h, 100 nL compound, profiling panel (AID 1168); conditions: JC-1 mitochondrial fluorescence, higher = more signal, called active from +8 up or from −8 down
# [8] = JC-1 mitochondrial signal, unstimulated myeloma cells – cell-based, JC-1 fluorescence, RPMI8226, 24 h, 100 nL compound, profiling panel (AID 1169); conditions: JC-1 mitochondrial potential fluorescence, higher = more signal
# [9] = JC-1 mitochondrial signal, unstimulated MM1S myeloma – cell-based, JC-1 fluorescence, 24 h, 100 nL compound, profiling panel (AID 1170); conditions: MM1S mitochondrial potential, higher = more signal
# [10] = resazurin metabolic signal in A549 cells – cell-based, resazurin fluorescence, 24 h, PK04 Diversity Set, profiling panel (AID 1171); conditions: A549 viability, higher = more signal, called active from +8 up or from −8 down
# Further: test concentration not given here.
Structure (SMILES),z-score [1],z-score [2],z-score [3],z-score [4],z-score [5],z-score [6],z-score [7],z-score [8],z-score [9],z-score [10]
CCOc1cc(C(O)C2C=CC3C(=O)NC(=O)C3N2Nc2ccc(Cl)cc2Cl)ccc1O (stereo not given),-1.33,-0.337,-0.672,-0.433,-0.236,-1.19,-1.05 (inactive),-0.76,0.172,-0.873 (inactive)
CCCCCCCCCC(O)C1C=CC2C(=O)N(c3ccccc3)C(=O)C2N1Nc1cc(OC)c(OC)c(OC)c1 (stereo not given),-1.07,0.614,-0.777,-3.83,-4.07,-0.0684,0.783 (inactive),-0.994,-1.21,-1.58 (inactive)
COC(=O)[C@@]1(Cc2ccc(OC)cc2)[C@H]2c3cc(C(=O)N4CCCC4)n(CCc4c[nH]c5ccc(O)cc45)c3C[C@H]2CN1C(=O)c1ccccc1,1.06,-0.226,0.8,-0.927,0.305,0.873,-0.793 (inactive),-0.259,-0.401,0.521 (inactive)
CN(C)C(=O)[C@]1(CCC(=O)OC(C)(C)C)N=C(c2ccc(OCCCO)cc2)O[C@@H]1c1ccccc1CN=[N+]=[N-],-0.307,0.911,0.697,0.545,0.259,1.74,-0.682 (inactive),0.124,-0.412,0.669 (inactive)
NC(=O)NCC#Cc1ccc2c(c1)[C@]1(C(=O)N2)[C@H](c2ccccc2OCCO)N2[C@H](c3ccccc3)[C@H](c3ccccc3)OC(=O)[C@H]2[C@@H]1C(=O)O,-0.371,-0.161,-1.06,-0.253,0.713,-0.716,0.485 (inactive),0.689,-0.394,1.73 (inactive)
CCCCC(O)C1C=CC2C(=O)N(C)C(=O)C2N1N(c1ccccc1)c1ccccc1 (stereo not given),-0.646,-1.68,0.821,-0.769,-0.938,-1.19,-1.3 (inactive),-0.198,-0.497,-0.7 (inactive)
Cc1ccc(S[C@]2(C(=O)NC(C)C)CC(=O)N(Cc3cc(C(F)(F)F)cc(C(F)(F)F)c3)[C@@H]2c2ccc(CO)cc2)cc1,0.15,-0.312,-0.286,0.395,0.392,-0.387,-0.5 (inactive),-0.555,-0.129,0.271 (inactive)
NCCCCCNC(=O)[C@H]1C[C@H]2C(=O)N3CCC[C@H]3C(=O)N2[C@H]1c1cccc(OCCO)c1,-0.173,0.101,-0.816,-1.53,-0.881,0.37,0.13 (inactive),0.113,-0.503,-0.845 (inactive)
CCCCC(CC)C(O)C1C=CC2C(=O)N(c3ccccc3)C(=O)C2N1Nc1ccc(C#N)cc1 (stereo not given),1.99,-0.494,2.34,0.0084,0.368,-1.31,-1.61 (inactive),0.0604,-0.679,0.857 (inactive)
CO[C@H]1O[C@H](CO)[C@@H](OC(=O)Nc2ccc3c(c2)OCO3)[C@H](OC(=O)Nc2ccc3c(c2)OCO3)[C@@H]1OC(=O)Nc1ccc2c(c1)OCO2,-0.077,0.0003,-0.797,-1.89,-1.84,-1.14,-0.13 (inactive),-0.538,-0.357,-0.333 (inactive)
CC(C)C(O)C1C=CC2C(=O)N(c3ccccc3)C(=O)C2N1Nc1ccccc1 (stereo not given),-1.17,-0.68,-0.917,-0.528,-1.03,-1.6,-0.855 (inactive),0.0949,-1.35,0.184 (inactive)
CCCNC(=O)[C@@]1(C)c2ccccc2C(=O)N(c2ccc(C)cn2)[C@H]1c1ccc(CO)cc1,0.666,0.343,-0.146,-0.108,0.526,0.204,-0.0622 (inactive),0.0215,0.43,-0.407 (inactive)
CCOC(=O)C[C@H]1[C@H](OC(=O)c2ccccc2-c2ccccc2)[C@@H](NC(=O)c2ccc3ccccc3c2)c2cc(OCCCO)ccc2N1C(=O)c1ccccc1,0.065,0.257,-0.336,-0.306,-0.604,0.579,0.633 (inactive),-0.25,0.171,-0.385 (inactive)
CCCCCN1CC=CC23O[C@@H]4C=CCCOC(=O)C4[C@H]2C(=O)N(CCCCCCO)[C@@H]3C1=O (stereo not given in full),-0.182,-0.131,0.28,0.762,0.494,0.306,0.737 (inactive),0.548,-0.823,0.229 (inactive)
COc1cc2c(cc1O)C(C1CC1)N(Cc1cccc(OC(F)(F)F)c1)CC2 (stereo not given),-1.74,0.119,-3.68,-3.18,-2.99,-2.84,-0.356 (inactive),-0.686,-2.61,-1.05 (inactive)
CCCN1C(=O)[C@]2(Cc3ccccc31)N=C(c1ccc(OCCCO)cc1)O[C@@H]2c1ccccc1,-1.29,1.07,-1.46,-1.6,-4.4,-0.29,-0.906 (inactive),-1.17,0.278,-1.6 (inactive)

Structure (SMILES),z-score [1],z-score [2],z-score [3],z-score [4],z-score [5],z-score [6],z-score [7],z-score [8],z-score [9],z-score [10]
C=CC[C@@]1(C(=O)NCCCOC)N=C(c2ccc(OCCCO)cc2)O[C@@H]1c1ccccc1N=[N+]=[N-],1.42,0.0373,-0.465,-1.06,0.241,1.62,0.863 (inactive),-0.178,-0.917,0.2 (inactive)
CCCCCN1CC=CC23O[C@@H]4/C=C\CCC(C)OC(=O)C4[C@H]2C(=O)N(C(CO)C(C)C)[C@@H]3C1=O (stereo not given in full),-0.588,0.214,-0.272,1.82,0.216,-0.224,-0.0517 (inactive),0.699,-0.577,0.829 (inactive)
COCCOC(=O)N1C(=O)[C@@]2(c3cc(C#CCC(C(=O)OC)C(=O)OC)ccc31)[C@H](c1ccc(OCCO)cc1)N1[C@H](c3ccccc3)[C@H](c3ccccc3)OC(=O)[C@H]1[C@@H]2C(=O)N1CCc2cc(OC)c(OC)cc2C1,1.05,-0.0617,0.0859,-1.04,-0.467,0.363,1.37 (inactive),-0.262,-1.21,0.0243 (inactive)
O=C1N(CCS(=O)(=O)c2ccccc2)c2ccccc2[C@H]2OC(c3ccc(OCCCO)cc3)=N[C@@]12Cc1ccccc1,-0.386,0.726,-0.763,-2.18,-2.65,-0.654,0.777 (inactive),-1.19,-2.19,-1.02 (inactive)
CC(C)C(CO)N1C(=O)[C@@H]2[C@H]3C(=O)OCC=C[C@H]3OC23C=CCN(c2ccc(Cl)cc2)C(=O)[C@@H]13 (stereo not given in full),-0.713,0.556,0.813,1.04,-0.356,0.465,0.959 (inactive),-0.212,0.497,0.504 (inactive)
CCOC(=O)C[C@H]1[C@H](OC(=O)c2ccc(C(=O)c3ccccc3)cc2)[C@@H](NC(=O)CC(C)C)c2cc(OCCCO)ccc2N1C(=O)c1ccccc1,-1.43,-0.408,-0.0606,0.0631,-1.11,1.49,0.275 (inactive),0.52,0.242,0.256 (inactive)
CC(C)=C1C(=O)C(c2ccccc2)=C2CN3C(=O)N(CCc4ccccc4)C(=O)[C@]3(Cc3ccc(C(F)(F)F)cc3)[C@H]21,0.549,0.66,-0.232,-1.14,-1.16,-1.5,-0.876 (inactive),-0.699,-0.746,-0.327 (inactive)
CC1CC/C=C\[C@H]2OC34C=CCN(c5ccc(Cl)cc5)C(=O)[C@H]3N(C(C)CO)C(=O)[C@]4(C)C2C(=O)O1 (stereo not given in full),0.924,-0.761,1.24,1.31,0.37,0.807,-0.29 (inactive),-0.0845,-0.723,0.0378 (inactive)
COC(=O)C1=CC(CCCO)=CC(c2cccs2)N(Cc2cccc(OC(F)(F)F)c2)C=C1C(=O)OC (stereo not given),-0.855,0.543,0.896,-2.69,-3.76,0.996,0.000649 (inactive),-0.786,-0.512,-0.257 (inactive)
Cc1ccc(S[C@]2(C(=O)NCCN3CCOCC3)CC(=O)N(Cc3ccccc3Cl)[C@@H]2c2ccc(CO)cc2I)cc1,0.932,-0.0217,0.995,-1.62,-3.01,1.53,-0.272 (inactive),-0.151,-1.87,-0.817 (inactive)
[N-]=[N+]=NCc1ccccc1[C@H]1OC(c2ccc(OCCCO)cc2)=N[C@@]1(Cc1ccccc1N=[N+]=[N-])C(=O)NCC(O)CO (stereo not given in full),-0.471,0.517,-0.353,-3.22,-3.36,-0.504,-0.618 (inactive),-0.962,-0.934,0.286 (inactive)
CC(C)[Si](C#CCCCC#N)(O[C@H](c1ccccc1)c1cn(Cc2ccccc2)nn1)C(C)C,0.059,-0.454,-0.213,0.444,-0.34,0.604,0.0406 (inactive),0.993,-1.31,-0.235 (inactive)
CCCCC(=C=CC[C@H](O)c1ccc(OCCO)cc1)CCO,-0.113,0.524,0.761,-2.4,0.0135,-1.25,-0.968 (inactive),-0.573,-0.952,0.533 (inactive)
C=CCOC(=O)[C@@H]1[C@H]2C(=O)O[C@H](c3ccccc3)[C@H](c3ccccc3)N2[C@H](c2ccc(OCCOC(=O)[C@@H]3C[C@@H]4C(=O)N[C@@H](CCCC[N+](C)(C)C)C(=O)N4[C@@H]3c3ccc(O)cc3)cc2)[C@@]12C(=O)Nc1ccc(I)cc12,-0.602,0.751,-0.495,-2.03,-1.7,-1.87,-0.582 (inactive),-0.657,-1.1,0.0416 (inactive)
O=C1NC(=O)C2C1C=CC(C(O)c1ccco1)N2Nc1ccc(Cl)cc1Cl (stereo not given),-0.396,-0.792,-1.16,-1.57,-0.941,-1.96,-0.298 (inactive),-0.977,-0.218,-2.08 (inactive)

# — PubChem BioAssay
